This passage reports growth results from PubChem BioAssay (NCI).

About 83,000 compounds went through this panel and 20% of them were active in at least one assay; those are over-represented in the sample as a whole.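 Results are percent growth after 48 hours of single-concentration exposure. 100 means growth as in untreated cells, lower positive values show inhibition; negative values down to -100 show cell death.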 Values without a mark were called inactive. The source made the active and inactive calls. The calls were made as follows: active = growth percent below 10; inactive = the rest.

Test in all cases: NCI-60 one-dose screen, 48 h (100 = growth as untreated, 0 = no growth, -100 = all killed)
Common to all, as to details: 10 µM unless noted

The test system of assay [1] is NCI-H23 lung.
Assay [2] has as its system NCI-H226 lung.
Assay [3] concerns NCI-H322M lung.
Assay [4] relates to HOP-62 NSCLC.
Assay [5] has as its system NCI-H460 lung.
Assay [6] has as its system HOP-92 NSCLC.
The subject of assay [7] is NCI-H522 lung.
The test system of assay [8] is A549/ATCC NSCLC.
Assay [9] relates to 786-0 renal.
Assay [10] has as its system COLO 205 colon.
Assay [11] has as its system DU-145 prostate.
For assay [12], the system named is K-562 leukemia.
The test system of assay [13] is MALME-3M melanoma.
Assay [14] relates to MDA-MB-231 breast.
In assay [15] the test system is RXF 393 renal.
In assay [16] the test system is SF-268 CNS.
Assay [17] relates to SF-295 CNS.
Assay [18] concerns SF-539 CNS.
In assay [19] the test system is UACC-257 melanoma.
The subject of assay [20] is M14 melanoma.

As to `COc1cccc(CC(C)=C(c2ccc(OCCN(C)C)cc2)c2ccc(OCCN(C)C)cc2)c1`, the growth in assay [1] is 70%; in assay [2] it was 31.3%; in assay [3], 1.04% (active); in [4], 3.07% (active); in assay [5], -64.9% (active); in assay [6], 10.2%. Also, the growth was -39.8% (active) in assay [7]; -21.7% (active) in assay [8]; -91% (active) in assay [9]; -70.5% (active) in [10]; 22.1% in assay [11]; -61.4% (active) in [12]. Moreover, the growth is -93% (active) in assay [13]; -75.4% (active) in assay [14]; -62.6% (active) in [15]; -32.9% (active) in assay [16]; 22.8% in assay [17]; -93.1% (active) in assay [18]. Besides, the figures for the growth in [19] and in [20] were -74.5% (active) and -80.5% (active), respectively.

For the compound `COC(=O)c1cccc2c1N(C)c1c(cccc1C(=O)OC)CC2`, the growth in assay [1] is 104%; in assay [2], 112%; in [3] it was 111%; in assay [4], 107%; in [5] it was 117%; in assay [6] it was 96.4%. For the same compound, the growth in assay [7] was 96.1%; in assay [8] it was 112%; in [9], 108%; in assay [10] it was 102%; in assay [11], 107%; in [12] it was 121%. In addition, the growth in [13] is 115%; in [14], 111%; in assay [15], 124%; in assay [16] it was 98.8%; in assay [17], 104%; in assay [18], 106%. Further, the growth in assay [19] was 121%; in assay [20], 104%.

As for `Cc1ccc(/C=C2\CN(C(=O)CCN3CCC(=NO)CC3)C/C(=C\c3ccc(C)cc3)C2=O)cc1`, the growth in assay [1] was 7.62% (active); in assay [2], 81%; in assay [3], 16.8%; in assay [4], 46.9%; in assay [5], -42.5% (active); in assay [6] it was 72.2%. For the same compound, the growth in assay [7] is -28.6% (active); in assay [8], 50.8%; in [9] it was -15.5% (active); in assay [10], -35.4% (active); in assay [11], 21.6%; in [12], 4.38% (active). In addition, the growth in [13] was -27.6% (active); in assay [14], -13.8% (active); in assay [15], -77.7% (active); in assay [16] it was 12.9%; in assay [17], -1.83% (active); in [18], -18% (active). For the same compound, the growth in assay [19] is 44.9%; in assay [20] it was 5.63% (active).

As to `COc1ccc(CN2CCc3c(Sc4ccccc4)nc(N)nc3C2=O)c(OC)c1`, the growth is 49% in [1]; 67.6% in [2]; 67.9% in assay [3]; 86.2% in assay [4]; 64.6% in assay [5]; -11.4% (active) in assay [6]. Moreover, the growth was 21.3% in assay [7]; 60.5% in assay [8]; 62.4% in assay [9]; 80.2% in [10]; 77.4% in [11]; 48.3% in assay [12]. The growth was 38.9% in assay [13]; 69% in assay [14]; 44.4% in [15]; 67.3% in assay [16]; 69.6% in [17]; 66.5% in assay [18]. Moreover, the growth in [19] is 50.5%; in [20], 61.7%.

Take `N/C(=N\C(N)=N\c1nc2ccccc2s1)c1cccc(Br)c1`: the growth is 77% in [1]; 71.6% in [2]; 81% in [3]; -0.459% (active) in [4]; 76.4% in [5]; 96.7% in assay [6]. Besides, the growth in assay [7] was 80%; in [8], -40.6% (active); in assay [9] it was 98.4%; in assay [10], 115%; in assay [11] it was 99.1%; in assay [12], 73.6%. In addition, the growth is 101% in [13]; 73.4% in assay [14]; 95.5% in assay [15]; 101% in assay [16]; 76% in [17]; 98.6% in [18]. In addition, the growth in assay [19] is 103%; in [20], 82%.

As to `COc1ccc(NC(=O)c2c(Nc3ccc(OC)cc3OC)n[nH]c2N)c(OC)c1`, the growth was 91.7% in assay [1]; 89.9% in assay [2]; 87.7% in assay [3]; 94.3% in assay [4]; 107% in assay [5]; 74.1% in [6]. In addition, the growth in assay [7] was 79.3%; in assay [8] it was 96.8%; in assay [9], 107%; in assay [10] it was 100%; in assay [11] it was 108%; in assay [12], 95.6%. Also, the growth in assay [13] is 107%; in assay [14], 72.7%; in assay [15], 81.1%; in assay [16], 102%; in [17], 92.1%; in [18], 116%. Moreover, the values for the growth in assay [19] and in [20] were 114% and 89.6%, respectively.

Consider `O=S(=O)(NCCCNc1nccc(-n2ccc3cccnc32)n1)c1ccc(Br)cc1`, for which the growth in assay [1] was 108%; in assay [2], 96.5%; in assay [3] it was 103%; in assay [4], 109%; in assay [5], 105%; in [6], 109%. Also, the growth in [7] was 92.6%; in [8] it was 107%; in assay [9] it was 104%; in [10], 114%; in assay [11], 104%; in assay [12], 101%. The growth in assay [13] is 118%; in assay [14], 104%; in assay [15], 107%; in assay [16], 94.9%; in assay [17], 104%; in [18], 103%. The growth was 118% in assay [19] and 110% in [20].

For the compound `c1cc2[nH]ncc2cc1-c1nc2ccc3[nH]ncc3c2c2c1CCC2`, the growth in assay [1] was 70.2%; in [2] it was 42.5%; in assay [3] it was 58%; in [4], 47.6%; in assay [5] it was 31.5%; in assay [6] it was 42.5%. Further, the growth in [7] is 6.78% (active); in assay [8], 39.4%; in [9], 49.7%; in assay [10], 25.7%; in assay [11], 54.3%; in assay [12] it was 15.4%. For the same compound, the growth in [13] is 47.3%; in assay [14] it was 70.2%; in [15], 19.5%; in assay [16], 56.2%; in assay [17], 80.6%; in [18] it was 45%. For the same compound, the growth was 65.8% in assay [19] and 21% in assay [20].
